Counter-ions that a name gives are not always drawn. ± gives the standard deviation of the averaged measurements.
Legend:
[1] = test system: Saccharomyces cerevisiae BY4741 SeMeCo community; experiment: z-score of prototroph abundance vs DMSO median; higher = larger share of this subpopulation than in DMSO controls; conditions: 10 µM; 24 h; SM minimal medium; subpopulation (auxotrophy): Prototroph
In short: (§1)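 A Saccharomyces cerevisiae BY4741 community carried four plasmids, each restoring one auxotrophy and encoding a distinct fluorescent protein. It was pre-grown overnight to OD600 1.0, diluted to 0.3, and 70 µl was added to 384-well plates acoustically predosed with library drugs (10 µM final), then grown 24 h in minimal SM medium. Cells were paraformaldehyde-fixed and imaged by automated confocal microscopy, with single-auxotroph fluorescent strains setting thresholds and autofluorescence correction. Each subpopulation's abundance was scored as a z-score against the vehicle-well median.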

[2] = test system: Saccharomyces cerevisiae BY4741 SeMeCo community; experiment: z-score of subpopulation abundance vs DMSO median, subpopulation auxotrophic for M; higher = larger share of this subpopulation than in DMSO controls; conditions: 10 µM; 24 h; SM minimal medium; subpopulation (auxotrophy): M
In short: as §1

[3] = test system: Saccharomyces cerevisiae BY4741 SeMeCo community; experiment: z-score of subpopulation abundance vs DMSO median, subpopulation auxotrophic for L; higher = larger share of this subpopulation than in DMSO controls; conditions: 10 µM; 24 h; SM minimal medium; subpopulation (auxotrophy): L
In short: as §1

[4] = test system: Saccharomyces cerevisiae BY4741 SeMeCo community; experiment: z-score of subpopulation abundance vs DMSO median, subpopulation auxotrophic for H; higher = larger share of this subpopulation than in DMSO controls; conditions: 10 µM; 24 h; SM minimal medium; subpopulation (auxotrophy): H
In short: as §1

[5] = test system: Saccharomyces cerevisiae BY4741 SeMeCo community; experiment: z-score of subpopulation abundance vs DMSO median, subpopulation auxotrophic for LU; higher = larger share of this subpopulation than in DMSO controls; conditions: 10 µM; 24 h; SM minimal medium; subpopulation (auxotrophy): LU
In short: as §1

[6] = test system: Saccharomyces cerevisiae BY4741 SeMeCo community; experiment: z-score of subpopulation abundance vs DMSO median, subpopulation auxotrophic for HM; higher = larger share of this subpopulation than in DMSO controls; conditions: 10 µM; 24 h; SM minimal medium; subpopulation (auxotrophy): HM
In short: as §1

[7] = test system: Saccharomyces cerevisiae BY4741 SeMeCo community; experiment: z-score of subpopulation abundance vs DMSO median, subpopulation auxotrophic for HU; higher = larger share of this subpopulation than in DMSO controls; conditions: 10 µM; 24 h; SM minimal medium; subpopulation (auxotrophy): HU
In short: as §1

[8] = test system: Saccharomyces cerevisiae BY4741 SeMeCo community; experiment: z-score of subpopulation abundance vs DMSO median, subpopulation auxotrophic for HL; higher = larger share of this subpopulation than in DMSO controls; conditions: 10 µM; 24 h; SM minimal medium; subpopulation (auxotrophy): HL
In short: as §1

[9] = test system: Saccharomyces cerevisiae BY4741 SeMeCo community; experiment: z-score of subpopulation abundance vs DMSO median, subpopulation auxotrophic for HLU; higher = larger share of this subpopulation than in DMSO controls; conditions: 10 µM; 24 h; SM minimal medium; subpopulation (auxotrophy): HLU
In short: as §1

[10] = test system: Saccharomyces cerevisiae BY4741 SeMeCo community; experiment: z-score of subpopulation abundance vs DMSO median, subpopulation auxotrophic for HLM; higher = larger share of this subpopulation than in DMSO controls; conditions: 10 µM; 24 h; SM minimal medium; subpopulation (auxotrophy): HLM
In short: as §1

[11] = test system: Saccharomyces cerevisiae BY4741 SeMeCo community; experiment: z-score of subpopulation abundance vs DMSO median, subpopulation auxotrophic for HUM; higher = larger share of this subpopulation than in DMSO controls; conditions: 10 µM; 24 h; SM minimal medium; subpopulation (auxotrophy): HUM
In short: as §1

[12] = test system: Saccharomyces cerevisiae BY4741 SeMeCo community; experiment: z-score of subpopulation abundance vs DMSO median, subpopulation auxotrophic for LUM; higher = larger share of this subpopulation than in DMSO controls; conditions: 10 µM; 24 h; SM minimal medium; subpopulation (auxotrophy): LUM
In short: as §1

[13] = test system: Saccharomyces cerevisiae BY4741 SeMeCo community; experiment: z-score of subpopulation abundance vs DMSO median, subpopulation auxotrophic for HLUM; higher = larger share of this subpopulation than in DMSO controls; conditions: 10 µM; 24 h; SM minimal medium; subpopulation (auxotrophy): HLUM
In short: as §1

[14] = test system: Saccharomyces cerevisiae BY4741 SeMeCo community; experiment: mean cell size (pixel area) (pixels); higher = larger cells; conditions: 10 µM; 24 h; SM minimal medium
In short: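 A four-plasmid fluorescent Saccharomyces cerevisiae BY4741 community was tested; each plasmid complements one auxotrophy and carries a fluorescent marker. An overnight preculture at OD600 = 1.0 was diluted to OD600 = 0.3, and 70 µl was added to 384-well plates acoustically predosed with drug (final 10 µM) in SM medium for 24 h. Cells were fixed with paraformaldehyde and imaged by automated confocal microscopy, with analysis in Harmony. Mean cell pixel area per well is averaged over 3 replicates. Same SeMeCo high-content imaging drug screen: Selleck FDA-approved drugs at 10 µM, 24 h in SM medium, 384-well plates, 3 replicates.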

[15] = test system: Saccharomyces cerevisiae BY4741 SeMeCo community; experiment: z-score of subpopulation abundance vs DMSO median, subpopulation auxotrophic for U; higher = larger share of this subpopulation than in DMSO controls; conditions: 10 µM; 24 h; SM minimal medium; subpopulation (auxotrophy): U
In short: as §1

[16] = test system: Saccharomyces cerevisiae BY4741 SeMeCo community; experiment: z-score of subpopulation abundance vs DMSO median, subpopulation auxotrophic for LM; higher = larger share of this subpopulation than in DMSO controls; conditions: 10 µM; 24 h; SM minimal medium; subpopulation (auxotrophy): LM
In short: as §1

[17] = test system: Saccharomyces cerevisiae BY4741 SeMeCo community; experiment: z-score of subpopulation abundance vs DMSO median, subpopulation auxotrophic for UM; higher = larger share of this subpopulation than in DMSO controls; conditions: 10 µM; 24 h; SM minimal medium; subpopulation (auxotrophy): UM
In short: as §1

Compound	z-score of prototroph abundance [1]	z-score of subpopulation abundance [2]	z-score of subpopulation abundance [3]	z-score of subpopulation abundance [4]	z-score of subpopulation abundance [5]	z-score of subpopulation abundance [6]	z-score of subpopulation abundance [7]	z-score of subpopulation abundance [8]	z-score of subpopulation abundance [9]	z-score of subpopulation abundance [10]	z-score of subpopulation abundance [11]	z-score of subpopulation abundance [12]	z-score of subpopulation abundance [13]	mean cell size [14]	z-score of subpopulation abundance [15]	z-score of subpopulation abundance [16]	z-score of subpopulation abundance [17]
Nc1ccc(S(=O)(=O)Nc2ncccn2)cc1 [Sodium sulfadiazine]	-0.25	0.4	0.56	-0.33	0.3	0.17	-0.58	0.08	0.17	-0.23	-0.68	0.15	0.02				
COc1nc2ccc(Br)cc2cc1[C@@H](c1ccccc1)[C@@](O)(CCN(C)C)c1cccc2ccccc12 [Bedaquiline fumarate]	-1.58	-0.55	-0.13	1.1	0.86	0.33	1.44	0.4	0.68	-0.14		3.68	1.29	11.2 ± 0.16	0.97	0.49	
COc1ccc2cc([C@H](C)C(=O)O)ccc2c1 [Naproxen Sodium]	1.33	0.17	0.02	-0.42	-0.46	-0.61	-1.5	0.47	0	0.18		-0.75	-0.52	12.84 ± 0.07	-1.01	-0.16	
CCC[C@@H]1C[C@@H](C(=O)N[C@@H]([C@H]2O[C@H](SC)[C@H](O)[C@@H](O)[C@H]2O)[C@H](C)Cl)N(C)C1 [Clindamycin HCl]	-0.3	0.72	0.8	-0.08	-0.2	0.38	-0.26	0.26	-0.02	0.06	-0.28	0.28			-0.42	0.83	0.35
CN1CC2c3ccccc3Oc3ccc(Cl)cc3C2C1 (stereo not given) [Asenapine maleate]	0.14	-0.45	1.05	-0.64	0.61	-0.76	-0.59	0.5	0.37	-0.53			0.32	12.34 ± 0.11	-0.5	0.5	-0.2
CCC1=C(C)CN(C(=O)NCCc2ccc(S(=O)(=O)NC(=O)N[C@H]3CC[C@H](C)CC3)cc2)C1=O [Glimepiride]	-0.13	-0.24	0.24	-0.23	-0.1	0.24	0.22	0.01	0.26	0.03		-0.01	0.7	12.5 ± 0.2	-0.47	0.34	
Cc1nccn1CC1CCc2c(c3ccccc3n2C)C1=O (stereo not given) [Ondansetron HCl]	0.89	-1.05	-0.44	-0.7	-0.06	-0.93	-0.51	-0.77	-0.69	-0.71		-0.9	-0.89	12.4 ± 0.2	0.47	-0.49	0.08
O=C1C(=O)c2ccccc2C(O)=C1C1CCC(c2ccc(Cl)cc2)CC1 (stereo not given) [Atovaquone]	-0.82	-0.46	1.54	1.46	0.47	0.9		1.12	1.94	0.84	0.71	1.22			-0.2	1.39	0.03
COc1cc2c(cc1OC)C(=O)C(CC1CCN(Cc3ccccc3)CC1)C2 (stereo not given) [Donepezil HCl]	0.26	0.12	-0.02	0.71	-0.36		0.45	-0.23	-0.1	0.49	0.3	-0.52	-1.2		-0.01	-0.26	
CCCCOc1ccc(C(=O)CCN2CCCCC2)cc1 [Dyclonine HCl]	0.35	0.29	0.13	-0.1	-0.73	-0.09	0.17	-0.74	-0.26	-0.52		-0.27	-0.65	12.2 ± 0.23	-0.57	0.14	
Cc1ccc(Nc2c(F)cccc2Cl)c(CC(=O)O)c1 [Lumiracoxib]	1.08	0.63	-1.37	-0.79	-1.15	0	-1.07	-0.22	-0.53	3.33		-0.56	-0.5	12.9 ± 0.21	-0.66	0.14	
CCC(C)C1OC2(CCC1C)CC1CC(CC=C(C)C(OC3CC(OC)C(OC4CC(OC)C(O)C(C)O4)C(C)O3)C(C)C=CC=C3COC4C(O)C(C)=CC(C(=O)O1)C34O)O2 (stereo not given) [Ivermectin]		-0.12	-0.07	1.41	-0.12		1.39	0.26	2.13	0.72	2.99	1.28	0.72		0.12	0.26	1.13
CC[C@H](C)C[C@H](C)CCCCCCCCC(=O)N[C@H]1C[C@@H](O)[C@@H](NCCN)NC(=O)[C@@H]2[C@@H](O)CCN2C(=O)[C@H]([C@H](O)CCN)NC(=O)[C@H]([C@H](O)[C@@H](O)c2ccc(O)cc2)NC(=O)[C@@H]2C[C@@H](O)CN2C(=O)[C@H]([C@@H](C)O)NC1=O [Caspofungin Acetate]	-12.2	-8.37	5.93	31.6	-0.13	-0.2	8.05	51.3	13.9	45.5		5.81	127	12.17 ± 0.068	-3.79	1.23	-2.51
Cc1cccc(Nc2ccccc2C(=O)O)c1C [Mefenamic Acid]		0.15	0.31	-0.41	-0.62	-0.11		0.24	-0.38	-0.42	-0.64	-0.45	-0.2		-0.58	0.12	-0.74
CN(C)CCc1c[nH]c2ccc(CS(=O)(=O)N3CCCC3)cc12 [Almotriptan Malate]		-0.37	0.74	-0.37	0.07	-1.15	0	-0.69	-0.86	-0.23	-0.91	-0.23	-0.37		-0.42		-0.12

Source: the supplement of paper PMC8975748
